# Data reported in PubChem BioAssay.
# The source made the active and inactive calls.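 The calls were made as follows: active = compounds whose cell count with miR-34 switched on is under 0.7 times the count with it off; inactive = the rest.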
# Experiment: viability loss with induced miR-34 in A549 – imaging, A549 dox-inducible miR-34, nuclei and caspase counts, primary screen (AID 1347080); also: test concentration not given here
# Conditions: A549 miR-34 inducible, Hoechst nuclei count, 48 h
# [1] = stronger effect = lower value, cell number ratio, induced over uninduced
# [2] = measured here: relative caspase fold change +Dox/-Dox
# [3] = measured here: total cells with miR-34 induction, stronger effect = lower value
# [4] = measured here: total cells without miR-34 induction
SMILES,fold change [1],fold change [2],cell count [3],cell count [4]
COc1cc2c3cc1Oc1c(OC)c(OC)cc4c1[C@@H](Cc1ccc(OC(=O)c5ccc([N+](=O)[O-])cc5)c(c1)Oc1ccc(cc1)C[C@@H]3N(C)CC2)N(C)CC4,1.06 (inactive),0.897,2050,1940
CCCCC[C@H](O)/C=C/[C@@H]1[C@@H](C/C=C\CCCC(=O)NCCO)[C@@H](O)C[C@@H]1O,0.916 (inactive),1.36,5800,6330
CCCCCCCCCCCCCCCC(=O)N[C@H]1CCOC1=O,0.999 (inactive),1.15,5590,5590
CCCCCCCCCCCCCCCC(=O)OCC,0.854 (inactive),0.575,5080,5950
CCNC1=N[C@@H]2[C@@H](O)[C@H](O)[C@@H](CO)O[C@@H]2S1,0.906 (inactive),1.7,6020,6640
CCCCCC(=O)/C=C/[C@@H]1[C@@H](CCCCCCC(=O)O)[C@@H](O)C[C@H]1O,1.03 (inactive),1.29,5670,5520
CCCCC[C@H](O)/C=C/[C@H]1CC[C@H](O)[C@@H]1CCCCCCC(=O)O,0.966 (inactive),1.33,6200,6420
O=P(O)(O)O[C@H]1[C@H](O)[C@@H](O)[C@H](OP(=O)(O)O)[C@@H](OP(=O)(O)O)[C@H]1O,1 (inactive),0.768,5340,5330
CCCCC[C@H](O)/C=C/[C@@H]1[C@@H](C/C=C\CCCC(=O)N(C)C)[C@@H](O)C[C@H]1O,0.94 (inactive),1.13,5150,5480
NCCCNCCCCN(CCCN)[N+]([O-])=NO,1.02 (inactive),1.33,5980,5880
CCCCC/C=C\C=C\CCCCCCCCC(=O)O,1.07 (inactive),1.02,5840,5480
CCCCC/C=C\C/C=C\C/C=C\C/C=C\CCCCNC(=O)c1ccc(O)cc1,0.937 (inactive),0.908,5740,6120
O=C1C[C@@H]2[C@@H](CC[C@@H](O)CCc3ccccc3)[C@H](O)C[C@@H]2O1,1.01 (inactive),0.657,6130,6050
O=C(O)CCC/C=C\C[C@@H]1[C@@H](/C=C/[C@H](O)COc2cccc(C(F)(F)F)c2)[C@H](O)C[C@@H]1O,1.06 (inactive),0.987,6230,5890
CCCCCC/C=C\CCCCCCCCCCOC(C)=O,0.943 (inactive),0.538,5570,5900
CC(C)CCCCCCC/C=C/C(=O)O,0.859 (inactive),0.582,5080,5910
CCCCC[C@H](O)/C=C/[C@H]1C(=O)C[C@H](O)[C@@H]1C/C=C/CCCC(=O)O,0.96 (inactive),1.11,5890,6130
O=P(O)(O)OC1C(O)C(OP(=O)(O)O)C(O)C(OP(=O)(O)O)C1O (stereo not given),0.967 (inactive),0.962,5750,5950
CCCCCCCCCC(=O)NC(CN1CCOCC1)C(O)c1ccccc1 (stereo not given),1.03 (inactive),0.968,5830,5670
CCCc1cc(C(=O)c2ccc(-c3ccccc3)cc2)ccc1OCCCN1CCCc2c(OC(C)(C)C(=O)O)cccc21,0.856 (inactive),1.42,5600,6540
O=C(O)CCC/C=C\C[C@H]1[C@@H](/C=C/[C@@H](O)CCc2ccccc2)[C@H](O)C[C@@H]1O,0.9 (inactive),0.837,5490,6100
CCCCCCCCCC(=O)CC(=O)N[C@H]1CCOC1=O,0.908 (inactive),0.275,6050,6660
O=C(O)CCC/C=C\C[C@@H]1[C@@H](/C=C/C(F)(F)COc2ccccc2)[C@H](O)C[C@@H]1O,1.03 (inactive),1.05,5600,5440
O=C1OC[C@@H](Cc2cccc(O)c2)[C@@H]1Cc1cccc(O)c1,0.923 (inactive),1.92,5590,6060
CCCCCCCCCCCCCCCCCCCCCCC(=O)OCC,0.908 (inactive),0.513,4740,5220
CCCCC[C@H](O)/C=C/[C@@H]1[C@H](C/C=C\CCCC(=O)O)[C@H](O)C[C@H]1O,0.921 (inactive),1.6,5020,5450
CCCCCCCCCCCCCCCCCCCCCC(=O)NCCO,1.03 (inactive),0.641,6180,5980
CCOc1c2c(c(OCC)c3ccccc13)C(=O)N(c1ccc(CC(=O)NS(=O)(=O)c3ccccc3)cc1)C2,0.911 (inactive),1.11,5560,6100
CCCCC[C@@H](O)/C=C/[C@H]1[C@H](O)CC(=O)[C@@H]1C/C=C\CCCC(=O)O,0.971 (inactive),1.57,6000,6180
CCCCC/C=C\C/C=C\C/C=C\C/C=C\CCCCN1C(=O)C=CC1=O,0.86 (inactive),0.663,5540,6440
